About 13,000 (27%) of roughly 48,000 compounds showed an effect of 50% or more. This is one part of the list.
Test system: Wolbachia pipientis
Test: Anti-Wolbachia Cell-Based Screen
Format: functional
Design: scale not given: in the data most compounds retested in dose-response had high values
Conditions: 5 µM

In order of falling “Percent Effect” value:
1. CS(=O)(=O)N1CCCC(n2nnn(-c3ccccc3)c2=O)C1 (stereo not drawn)  149.4%
2. CN(C)Cc1cccc(C(=O)N2CCCC(n3cncn3)C2)c1 (stereo not drawn)  139.2%
3. CCS(=O)(=O)N1CCCC(n2nnn(-c3ccccc3)c2=O)C1 (stereo not drawn)  133%
4. Cc1ccc(-c2ccnc(N(C)CC3CCCN3C)n2)c(C)n1 (stereo not drawn)  123%
5. CCOc1ncccc1C(=O)N1CCCC1c1c(C)nn(C)c1Cl (stereo not drawn)  122.7%
6. CC1=Nc2c(c(=O)[nH]n2C2CCCC2)C(c2ccc(C(=O)O)cc2)S1 (stereo not drawn)  117.5%
7. CCCn1nnc(NCc2cc(Br)cc(Br)c2OC)n1  116%
8. CS(=O)(=O)N1CCC(n2nnn(-c3ccccc3)c2=O)CC1  113.8%
9. CCn1nnc(NCc2cc(Cl)cc(Cl)c2OC)n1  112%
10. Cc1ccc(-c2ccnc(N(C)CC3CCCO3)n2)c(C)n1 (stereo not drawn)  111.2%
11. CC1=Nc2c(c(=O)[nH]n2C2CCCCC2)C(c2ccc(C(=O)O)cc2)S1 (stereo not drawn)  110.1%
12. COC(=O)c1cccc(C(=O)N2CCCC(n3cncn3)C2)c1 (stereo not drawn)  108.5%
13. CCn1nnc(NCc2cc(Br)cc(Br)c2OC)n1  107.9%
14. CC1=Nc2c(c(=O)[nH]n2C2CCCC2)C(c2cccnc2)S1 (stereo not drawn)  106.9%
15. CCCOc1cccc(C(=O)N2CCCC(n3cncn3)C2)c1 (stereo not drawn)  99.87%
16. COc1ncccc1C(=O)N1CCCC1c1c(C)nn(C)c1Cl (stereo not drawn)  89.91%
17. CCN1CCCC(CN(C)c2nccc(-c3ccc(C)nc3C)n2)C1 (stereo not drawn)  89.59%
18. CN(CC1CCCN1C)c1nccc(C2CCCC2)n1 (stereo not drawn)  25.37%
19. C[C@@H]1CN(C2CCN(Cc3nn(C)c4cccc(Cl)c34)CC2)C[C@H](C)O1  24.58%
20. C[C@@H]1CN(CC(C)(C)N2CCCCC2)CC[C@@]1(O)C1CC1  22.77%
21. Cc1ccc(CNC(CCO)C2CCCCC2)nc1 (stereo not drawn)  14.22%
22. COc1ccc(C2SC(C)=Nc3c2c(=O)[nH]n3C2CCCCC2)cc1O (stereo not drawn)  9.619%
23. CCc1cccc(OCC(=O)N2CCCC(n3cncn3)C2)c1 (stereo not drawn)  9.617%
24. CCOc1c(Cl)cc(Cl)cc1CNCCCn1ccnc1  7.909%
25. CS(=O)(=O)Cc1cccc(C(=O)N2CCCC(n3cccn3)C2)c1 (stereo not drawn)  7.401%
26. CO[C@@H]1CCN(S(=O)(=O)c2cn(C)cn2)[C@H]1Cc1ccncc1.O=C(O)C(F)(F)F  7.215%
27. CCOCC(=O)Nc1ncn(Cc2cccc(Br)c2)n1  5.844%
28. CCOc1ncccc1C(=O)N1CCCCC1c1nccs1 (stereo not drawn)  4.622%
29. CC(CN1CCOCC1)N(Cc1ccccc1)Cc1ccncc1 (stereo not drawn)  4.516%
30. CC1=Nc2c(c(=O)[nH]n2C2CCCC2)C(c2cccc(O)c2)S1 (stereo not drawn)  4.051%
31. O=C(NCCNS(=O)(=O)c1cc(F)cc(F)c1)c1ccoc1  3.11%
32. CCOc1c(CNCCCn2ccnc2)cc(Cl)cc1OC.Cl.Cl  2.415%
33. CN(C)CC1CN(Cc2nnc(-c3ccccc3Cl)o2)CCO1 (stereo not drawn)  1.962%
34. CCS(=O)(=O)Cc1nnnn1-c1ccccc1  1.834%
35. C[S+]([O-])c1nncn1CCCc1ccc(Cl)cc1 (stereo not drawn)  1.023%
36. CC(=O)N1Cc2ccccc2CC1C(=O)Nc1ccc(N(C)C)cn1 (stereo not drawn)  -0.765%
37. O=C1CC(C2CCCCC2)c2c(n(C3CCCC3)[nH]c2=O)N1 (stereo not drawn)  -0.7877%
38. NC(=O)C1CCN(S(=O)(=O)c2cnn(-c3ccccc3)c2)C1 (stereo not drawn)  -1.203%
39. Cn1nccc1C(=O)N1CCN(C(=O)C2CCC2)[C@@H]2CS(=O)(=O)C[C@@H]21  -1.449%
40. CCCC(=O)NCc1cc(Br)c(OC)c(OC)c1  -2.36%
41. Cc1nc(CN2CCC(CNC(=O)C3(C#N)CCCC3)CC2)oc1C  -2.689%
42. CN(CC1CCCCO1)c1nncc(-c2cccc(F)c2)n1 (stereo not drawn)  -2.947%
43. CNC(=O)C1CCCCN1C(=O)c1csc(-c2ccc(C)cc2)n1 (stereo not drawn)  -3.515%
44. O=C(c1cccc(OC2CCCC2)c1)N1CCCC(n2cncn2)C1 (stereo not drawn)  -3.661%
45. O=C(CCc1ccccc1)C1CCCN(Cc2cncn2C2CC2)C1 (stereo not drawn)  -3.844%
46. COCC(=O)N[C@H](C)c1onc(-c2ccccc2)c1C(=O)O  -4.041%
47. COc1ccc(-c2ccc(C(=O)NS(C)(=O)=O)c(F)c2)cc1  -4.531%
48. OC(CNCCn1cccn1)COc1ccc2ccccc2c1 (stereo not drawn)  -4.73%
49. O=C(c1cccc(CN2CCCC2)c1)N1CCCC(n2cncn2)C1 (stereo not drawn)  -4.839%
50. Cc1csc(CN(CC2CCCO2)C(=O)c2ccc(C)nc2C)n1 (stereo not drawn)  -5.335%
51. CS(=O)(=O)N1CCCC(C(=O)N2CCOc3ccccc32)C1 (stereo not drawn)  -6.293%
52. COCc1ncc(CN(CCN(C)C)Cc2ccc(C)s2)cn1  -7.942%
53. COCCn1cc(C(=O)N2CCCC(n3cncn3)C2)ccc1=O (stereo not drawn)  -8.291%
54. CS(=O)(=O)N1CCN2C(=O)N(C3CCCCC3)C[C@H]2C1  -8.389%
55. O=C(Nc1cn[nH]c1)c1ccc(O)nc1  -8.814%
56. CCS(=O)(=O)NCCNc1c(C#N)cnc2c(C)cc(F)cc12  -8.935%
57. CC1(C)CC1(C(=O)N1CC(c2cccnc2)C1)c1ccc(F)cc1 (stereo not drawn)  -9.092%
58. COc1ncccc1C(=O)N1CCCC1c1c(C)n[nH]c1C (stereo not drawn)  -9.272%
59. CCCNC(=O)C(C)Nc1ccc(OCC)cc1 (stereo not drawn) [PROPETAMIDE]  -10.93%
60. Cc1ccc(-c2ccnc(N[C@H]3COC[C@@H]3N3CCCC3)n2)c(C)n1  -11.11%
61. CCS(=O)(=O)N1CCCC(c2nc3ccccc3n2C(C)C)C1 (stereo not drawn)  -13.43%
62. CCCc1nnc(N(C)CC2CCCN(CC)C2)o1 (stereo not drawn)  -14.65%
63. CS(=O)(=O)N1CCC(N2CCCC2c2ccccn2)CC1 (stereo not drawn)  -15.97%
64. Cc1ccc(NCCNC(=O)C2Cc3cc(C)c(C)cc3O2)nn1 (stereo not drawn)  -19.52%
65. Cc1nn(C)cc1CN(C)c1nccc(-c2cn(C)nc2C)n1  -19.87%
66. CC(C)(C(=O)NCCC(=O)O)c1cccc(Br)c1  -20.92%
67. CC(CN1CCCC1=O)NC(=O)c1cc(-c2cccc(Cl)c2)no1 (stereo not drawn)  -44.82%
68. COc1cc(Br)c(CNc2ccn(CCC(N)=O)n2)cc1OC  -66.5%

From ChEMBL document CHEMBL3988442, “University of Dundee, Small-Polar-MMV Screening Library” (2021)
